The source of these data is ChEMBL document CHEMBL2218924, “A broad activity screen in support of a chemogenomic map for kinase signalling research and drug discovery” (Biochem J, 2013).

SMILES strings stand for the structures.

For experiment [1], the target named is T1, Serine/threonine-protein kinase TBK1 (Homo sapiens) (UniProt Q9UHD2).
T1 sequence (whole entry): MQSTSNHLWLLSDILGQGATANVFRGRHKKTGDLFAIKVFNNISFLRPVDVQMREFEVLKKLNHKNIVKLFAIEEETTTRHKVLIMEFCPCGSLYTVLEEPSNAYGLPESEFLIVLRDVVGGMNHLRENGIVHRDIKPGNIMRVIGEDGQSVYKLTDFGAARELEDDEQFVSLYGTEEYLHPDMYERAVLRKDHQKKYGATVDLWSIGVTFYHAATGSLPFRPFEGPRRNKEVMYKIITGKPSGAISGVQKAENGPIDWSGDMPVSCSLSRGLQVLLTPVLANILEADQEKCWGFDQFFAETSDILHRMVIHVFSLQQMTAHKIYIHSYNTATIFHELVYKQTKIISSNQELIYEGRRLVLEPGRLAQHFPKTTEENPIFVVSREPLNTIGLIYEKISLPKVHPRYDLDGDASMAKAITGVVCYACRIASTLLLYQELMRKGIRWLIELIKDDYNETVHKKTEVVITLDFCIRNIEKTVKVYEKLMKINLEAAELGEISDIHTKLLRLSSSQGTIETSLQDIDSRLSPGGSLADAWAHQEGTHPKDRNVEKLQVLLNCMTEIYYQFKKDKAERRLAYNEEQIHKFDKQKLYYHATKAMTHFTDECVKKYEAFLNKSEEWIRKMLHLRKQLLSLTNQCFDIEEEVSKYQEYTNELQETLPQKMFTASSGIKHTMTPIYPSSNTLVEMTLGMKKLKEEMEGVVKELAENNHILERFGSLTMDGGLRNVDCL
The following applies: at 10 µM.

The target in experiment [2] is T2, TGF-beta receptor type-1 (Homo sapiens) (UniProt P36897).
T2 sequence (whole entry): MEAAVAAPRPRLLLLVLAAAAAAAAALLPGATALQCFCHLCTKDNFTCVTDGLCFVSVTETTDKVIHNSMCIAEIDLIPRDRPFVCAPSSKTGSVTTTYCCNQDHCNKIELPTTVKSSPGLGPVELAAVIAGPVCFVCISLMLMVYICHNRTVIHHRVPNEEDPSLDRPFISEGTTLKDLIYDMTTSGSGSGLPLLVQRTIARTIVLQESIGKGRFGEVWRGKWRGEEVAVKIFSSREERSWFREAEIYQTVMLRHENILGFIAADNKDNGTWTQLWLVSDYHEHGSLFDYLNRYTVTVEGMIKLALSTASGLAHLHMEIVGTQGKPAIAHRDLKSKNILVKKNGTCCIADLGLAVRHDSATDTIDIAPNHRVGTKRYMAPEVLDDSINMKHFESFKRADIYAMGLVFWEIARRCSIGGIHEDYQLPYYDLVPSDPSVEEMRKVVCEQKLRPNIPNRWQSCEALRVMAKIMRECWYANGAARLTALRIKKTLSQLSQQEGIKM
The following applies: at 1 µM.

In experiment [3] the target is T2, TGF-beta receptor type-1 (Homo sapiens). The note with it: at 10 µM.
Experiment [4] has as its target Insulin-like growth factor 1 receptor (Homo sapiens) (UniProt P08069). The following applies: at 1 µM.
For experiment [5] the target is unchanged. The following applies: at 10 µM.
Experiment [6] has as its target T3, Inhibitor of nuclear factor kappa-B kinase subunit alpha (Homo sapiens) (UniProt O15111).
T3 sequence (whole entry): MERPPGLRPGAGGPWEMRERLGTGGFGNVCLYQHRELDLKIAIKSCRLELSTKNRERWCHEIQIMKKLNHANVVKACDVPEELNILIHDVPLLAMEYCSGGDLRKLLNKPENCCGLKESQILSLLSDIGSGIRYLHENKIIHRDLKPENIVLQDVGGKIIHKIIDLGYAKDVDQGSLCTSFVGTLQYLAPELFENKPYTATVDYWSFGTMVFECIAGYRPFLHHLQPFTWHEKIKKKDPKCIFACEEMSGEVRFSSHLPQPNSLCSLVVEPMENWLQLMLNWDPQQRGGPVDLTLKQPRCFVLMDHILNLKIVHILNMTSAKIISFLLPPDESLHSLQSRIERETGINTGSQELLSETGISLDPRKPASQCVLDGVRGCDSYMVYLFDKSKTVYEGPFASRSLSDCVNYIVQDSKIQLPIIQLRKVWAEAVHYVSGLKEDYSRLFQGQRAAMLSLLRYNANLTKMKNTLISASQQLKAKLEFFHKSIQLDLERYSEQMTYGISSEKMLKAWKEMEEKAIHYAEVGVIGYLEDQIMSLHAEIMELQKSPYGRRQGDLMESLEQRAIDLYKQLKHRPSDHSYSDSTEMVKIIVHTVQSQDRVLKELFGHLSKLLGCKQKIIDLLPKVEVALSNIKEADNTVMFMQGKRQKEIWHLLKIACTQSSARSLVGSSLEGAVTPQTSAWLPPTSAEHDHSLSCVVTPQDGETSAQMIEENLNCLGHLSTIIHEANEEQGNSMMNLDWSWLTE
The following applies: at 1 µM.

The target of experiment [7] is T3, Inhibitor of nuclear factor kappa-B kinase subunit alpha (Homo sapiens). The following applies: at 10 µM.
The target of experiment [8] is T4, Inhibitor of nuclear factor kappa-B kinase subunit beta (Homo sapiens) (UniProt O14920).
T4 sequence (whole entry): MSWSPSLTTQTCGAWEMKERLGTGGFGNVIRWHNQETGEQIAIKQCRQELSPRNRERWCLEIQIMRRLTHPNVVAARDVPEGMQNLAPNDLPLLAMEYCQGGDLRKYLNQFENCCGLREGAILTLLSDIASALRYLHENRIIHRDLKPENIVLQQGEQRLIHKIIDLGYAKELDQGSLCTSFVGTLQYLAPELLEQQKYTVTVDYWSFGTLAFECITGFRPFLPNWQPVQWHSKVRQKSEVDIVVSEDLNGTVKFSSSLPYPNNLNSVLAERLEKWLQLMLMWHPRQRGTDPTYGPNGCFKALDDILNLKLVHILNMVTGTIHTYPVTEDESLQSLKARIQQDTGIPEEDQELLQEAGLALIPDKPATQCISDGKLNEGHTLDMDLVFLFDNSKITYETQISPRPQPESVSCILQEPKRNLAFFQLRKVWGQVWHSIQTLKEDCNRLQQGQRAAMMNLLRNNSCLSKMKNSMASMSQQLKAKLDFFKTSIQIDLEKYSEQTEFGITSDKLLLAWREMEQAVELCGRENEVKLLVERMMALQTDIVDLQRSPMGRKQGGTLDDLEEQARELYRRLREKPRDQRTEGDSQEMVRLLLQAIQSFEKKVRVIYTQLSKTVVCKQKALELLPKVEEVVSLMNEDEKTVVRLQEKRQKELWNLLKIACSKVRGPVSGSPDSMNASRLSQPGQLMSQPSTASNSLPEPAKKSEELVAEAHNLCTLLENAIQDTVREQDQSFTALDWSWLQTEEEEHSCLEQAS
The following applies: at 1 µM.

Experiment [9] deals with T4, Inhibitor of nuclear factor kappa-B kinase subunit beta (Homo sapiens). The following applies: at 10 µM.
The target in experiment [10] is Insulin receptor (Homo sapiens) (UniProt P06213). The following applies: at 1 µM.
Chain of Insulin receptor (Homo sapiens) (P06213 28-758 limits assumed): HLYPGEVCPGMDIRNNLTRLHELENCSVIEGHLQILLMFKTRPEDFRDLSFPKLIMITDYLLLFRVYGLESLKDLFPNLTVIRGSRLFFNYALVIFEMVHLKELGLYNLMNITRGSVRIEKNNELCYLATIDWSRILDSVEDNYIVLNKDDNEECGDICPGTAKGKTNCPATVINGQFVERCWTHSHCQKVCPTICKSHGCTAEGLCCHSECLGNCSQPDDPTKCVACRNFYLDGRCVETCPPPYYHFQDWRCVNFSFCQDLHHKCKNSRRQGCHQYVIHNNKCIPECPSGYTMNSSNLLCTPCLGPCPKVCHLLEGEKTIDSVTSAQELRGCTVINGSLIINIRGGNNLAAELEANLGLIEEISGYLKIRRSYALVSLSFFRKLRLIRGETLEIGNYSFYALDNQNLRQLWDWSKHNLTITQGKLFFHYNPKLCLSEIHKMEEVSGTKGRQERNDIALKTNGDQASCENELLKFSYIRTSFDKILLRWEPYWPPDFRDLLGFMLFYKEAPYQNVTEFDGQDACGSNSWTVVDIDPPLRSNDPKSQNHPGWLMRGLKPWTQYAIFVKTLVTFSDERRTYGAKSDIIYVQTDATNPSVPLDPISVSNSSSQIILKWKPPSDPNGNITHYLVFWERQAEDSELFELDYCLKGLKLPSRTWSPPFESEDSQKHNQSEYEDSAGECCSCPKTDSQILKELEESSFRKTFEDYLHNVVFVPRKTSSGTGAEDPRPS
Chain of Insulin receptor (Homo sapiens) (P06213 763-1382 limits assumed): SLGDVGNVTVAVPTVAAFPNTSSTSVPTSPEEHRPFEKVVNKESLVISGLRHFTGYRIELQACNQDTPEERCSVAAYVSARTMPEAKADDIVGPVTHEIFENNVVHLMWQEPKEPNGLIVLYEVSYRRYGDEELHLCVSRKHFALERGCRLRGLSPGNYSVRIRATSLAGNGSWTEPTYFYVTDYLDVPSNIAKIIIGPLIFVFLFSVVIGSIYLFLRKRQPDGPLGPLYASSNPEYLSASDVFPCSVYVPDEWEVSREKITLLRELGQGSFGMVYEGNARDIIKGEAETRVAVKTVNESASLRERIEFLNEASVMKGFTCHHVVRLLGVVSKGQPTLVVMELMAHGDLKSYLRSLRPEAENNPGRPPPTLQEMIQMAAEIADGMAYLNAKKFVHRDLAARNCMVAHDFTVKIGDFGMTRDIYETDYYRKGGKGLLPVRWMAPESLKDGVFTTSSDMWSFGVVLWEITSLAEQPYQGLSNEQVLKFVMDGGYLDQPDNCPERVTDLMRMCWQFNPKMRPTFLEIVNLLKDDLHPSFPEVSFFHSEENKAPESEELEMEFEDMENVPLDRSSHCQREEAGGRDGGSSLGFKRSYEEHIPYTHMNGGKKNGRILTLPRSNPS

Chain of Insulin-like growth factor 1 receptor (Homo sapiens) (P08069 31-736 limits assumed): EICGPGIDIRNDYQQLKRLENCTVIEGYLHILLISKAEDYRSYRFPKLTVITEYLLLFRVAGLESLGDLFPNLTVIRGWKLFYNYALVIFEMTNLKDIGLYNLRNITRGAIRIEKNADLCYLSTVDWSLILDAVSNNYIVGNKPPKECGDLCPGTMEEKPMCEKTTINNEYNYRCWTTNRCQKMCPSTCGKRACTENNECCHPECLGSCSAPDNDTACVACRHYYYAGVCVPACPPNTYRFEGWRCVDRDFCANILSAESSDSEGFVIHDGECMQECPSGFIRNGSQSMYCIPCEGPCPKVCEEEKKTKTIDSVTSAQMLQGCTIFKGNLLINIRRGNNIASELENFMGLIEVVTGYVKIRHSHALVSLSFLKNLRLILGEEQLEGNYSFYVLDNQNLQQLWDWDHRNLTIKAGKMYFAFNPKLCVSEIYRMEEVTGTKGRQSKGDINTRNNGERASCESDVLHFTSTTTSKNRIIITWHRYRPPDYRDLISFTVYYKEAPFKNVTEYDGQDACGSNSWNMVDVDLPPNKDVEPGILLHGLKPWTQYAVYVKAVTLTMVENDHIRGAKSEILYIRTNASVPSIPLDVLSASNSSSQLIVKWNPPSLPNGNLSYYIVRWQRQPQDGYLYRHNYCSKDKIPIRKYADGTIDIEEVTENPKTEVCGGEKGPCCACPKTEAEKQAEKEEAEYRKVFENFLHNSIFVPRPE
Chain of Insulin-like growth factor 1 receptor (Homo sapiens) (P08069 741-1367 limits assumed): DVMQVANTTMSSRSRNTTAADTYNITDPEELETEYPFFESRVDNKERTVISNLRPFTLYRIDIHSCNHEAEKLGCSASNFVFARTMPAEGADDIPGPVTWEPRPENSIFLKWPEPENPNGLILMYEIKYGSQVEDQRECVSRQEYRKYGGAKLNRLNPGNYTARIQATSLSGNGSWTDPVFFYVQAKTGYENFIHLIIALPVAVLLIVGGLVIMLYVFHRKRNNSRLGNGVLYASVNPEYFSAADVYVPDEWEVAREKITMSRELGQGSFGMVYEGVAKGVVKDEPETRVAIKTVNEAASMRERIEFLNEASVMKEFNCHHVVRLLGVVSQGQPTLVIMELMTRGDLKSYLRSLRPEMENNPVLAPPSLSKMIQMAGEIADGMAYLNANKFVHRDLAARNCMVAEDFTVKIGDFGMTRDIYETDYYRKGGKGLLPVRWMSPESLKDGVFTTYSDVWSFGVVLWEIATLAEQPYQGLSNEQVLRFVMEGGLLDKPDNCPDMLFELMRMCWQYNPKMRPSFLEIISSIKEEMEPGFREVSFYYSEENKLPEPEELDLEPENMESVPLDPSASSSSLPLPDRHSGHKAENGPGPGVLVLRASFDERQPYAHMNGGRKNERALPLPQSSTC

The term residual activity denotes the signal under treatment as a percentage of the control signal. For the molecule `CC(C)(C)n1nc(Cc2cccc3ccccc23)c2c(N)ncnc21`, the residual activity in experiment [1] was 67%; in [2] it was 78%; in experiment [3], 57%; in experiment [4], 100%; in [5] it was 73%; in [6] it was 99%. Moreover, the residual activity in experiment [7] is 128%; in experiment [8], 104%; in experiment [9], 92%; in experiment [10] it was 98%.
